Molecules are shown by their SMILES. Where “and” joins values, the source holds several entries; their conditions need not be identical. Identical values can stand only once.

For test [1], the target named is Tyrosine-protein kinase Fer (Homo sapiens) (UniProt P16591). The note with it: at 1 µM.
The target in test [2] is Tyrosine-protein kinase Fes/Fps (Homo sapiens) (UniProt P07332). The settings on record: at 0.1 µM.
Test [3] has the same target. The note with it: at 1 µM.
In test [4] the target is Fibroblast growth factor receptor 1 (Homo sapiens) (UniProt P11362). The note with it: at 0.1 µM.
Test [5] shares this target. The note with it: at 1 µM.
In test [6] the target is Fibroblast growth factor receptor 2 (Homo sapiens) (UniProt P21802). The settings on record: at 0.1 µM.
The target is the same in test [7]. The note with it: at 1 µM.
Test [8] has as its target Fibroblast growth factor receptor 3 (Homo sapiens) (UniProt P22607). The settings on record: at 0.1 µM.
Test [9] has the same target. The note with it: at 1 µM.
Test [10] addresses Fibroblast growth factor receptor 4 (Homo sapiens) (UniProt P22455). The note with it: at 0.1 µM.

Sequence of Tyrosine-protein kinase Fes/Fps (Homo sapiens) (P07332 whole entry): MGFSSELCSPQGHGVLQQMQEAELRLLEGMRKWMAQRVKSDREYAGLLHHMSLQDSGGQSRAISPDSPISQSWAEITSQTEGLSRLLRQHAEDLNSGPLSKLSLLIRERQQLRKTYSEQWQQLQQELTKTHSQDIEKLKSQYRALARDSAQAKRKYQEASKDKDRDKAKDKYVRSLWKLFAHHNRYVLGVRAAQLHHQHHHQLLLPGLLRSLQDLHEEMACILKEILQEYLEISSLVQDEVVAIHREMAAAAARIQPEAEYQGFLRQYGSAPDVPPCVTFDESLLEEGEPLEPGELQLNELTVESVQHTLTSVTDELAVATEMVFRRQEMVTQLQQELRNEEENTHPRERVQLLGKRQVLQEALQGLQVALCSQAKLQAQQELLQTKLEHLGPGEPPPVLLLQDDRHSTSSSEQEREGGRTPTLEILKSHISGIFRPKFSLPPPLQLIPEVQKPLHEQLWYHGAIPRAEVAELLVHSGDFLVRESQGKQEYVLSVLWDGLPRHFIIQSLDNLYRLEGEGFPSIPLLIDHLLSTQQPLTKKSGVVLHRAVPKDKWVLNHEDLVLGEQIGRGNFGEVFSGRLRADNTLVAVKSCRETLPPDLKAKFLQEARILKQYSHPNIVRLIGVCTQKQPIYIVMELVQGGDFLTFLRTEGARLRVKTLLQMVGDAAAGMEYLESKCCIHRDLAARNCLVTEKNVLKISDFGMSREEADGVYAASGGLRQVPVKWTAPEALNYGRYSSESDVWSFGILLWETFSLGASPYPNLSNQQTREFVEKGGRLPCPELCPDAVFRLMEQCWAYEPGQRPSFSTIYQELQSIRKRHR
Sequence of Fibroblast growth factor receptor 3 (Homo sapiens) (P22607 23-806 limits assumed): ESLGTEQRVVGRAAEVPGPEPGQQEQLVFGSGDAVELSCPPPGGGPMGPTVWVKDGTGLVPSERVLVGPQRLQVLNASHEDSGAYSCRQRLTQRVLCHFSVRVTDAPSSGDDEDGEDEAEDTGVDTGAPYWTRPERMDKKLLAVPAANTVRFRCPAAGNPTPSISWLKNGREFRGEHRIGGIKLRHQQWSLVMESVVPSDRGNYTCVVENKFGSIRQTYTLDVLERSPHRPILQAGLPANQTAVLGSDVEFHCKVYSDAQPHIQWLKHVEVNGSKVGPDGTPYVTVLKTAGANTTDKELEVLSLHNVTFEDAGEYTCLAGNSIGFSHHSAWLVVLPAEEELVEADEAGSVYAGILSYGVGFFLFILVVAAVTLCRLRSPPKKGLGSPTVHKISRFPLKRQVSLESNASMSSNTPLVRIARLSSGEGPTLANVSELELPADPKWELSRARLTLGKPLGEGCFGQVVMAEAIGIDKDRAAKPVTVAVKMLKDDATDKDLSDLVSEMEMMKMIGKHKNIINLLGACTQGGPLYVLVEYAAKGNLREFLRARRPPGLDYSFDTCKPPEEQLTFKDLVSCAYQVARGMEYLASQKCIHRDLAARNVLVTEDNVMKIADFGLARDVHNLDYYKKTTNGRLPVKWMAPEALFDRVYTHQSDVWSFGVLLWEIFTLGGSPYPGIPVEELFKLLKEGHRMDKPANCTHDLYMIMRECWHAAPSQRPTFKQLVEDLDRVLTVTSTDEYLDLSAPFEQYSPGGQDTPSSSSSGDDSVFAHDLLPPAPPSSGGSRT
Sequence of Fibroblast growth factor receptor 4 (Homo sapiens) (P22455 22-802 limits assumed): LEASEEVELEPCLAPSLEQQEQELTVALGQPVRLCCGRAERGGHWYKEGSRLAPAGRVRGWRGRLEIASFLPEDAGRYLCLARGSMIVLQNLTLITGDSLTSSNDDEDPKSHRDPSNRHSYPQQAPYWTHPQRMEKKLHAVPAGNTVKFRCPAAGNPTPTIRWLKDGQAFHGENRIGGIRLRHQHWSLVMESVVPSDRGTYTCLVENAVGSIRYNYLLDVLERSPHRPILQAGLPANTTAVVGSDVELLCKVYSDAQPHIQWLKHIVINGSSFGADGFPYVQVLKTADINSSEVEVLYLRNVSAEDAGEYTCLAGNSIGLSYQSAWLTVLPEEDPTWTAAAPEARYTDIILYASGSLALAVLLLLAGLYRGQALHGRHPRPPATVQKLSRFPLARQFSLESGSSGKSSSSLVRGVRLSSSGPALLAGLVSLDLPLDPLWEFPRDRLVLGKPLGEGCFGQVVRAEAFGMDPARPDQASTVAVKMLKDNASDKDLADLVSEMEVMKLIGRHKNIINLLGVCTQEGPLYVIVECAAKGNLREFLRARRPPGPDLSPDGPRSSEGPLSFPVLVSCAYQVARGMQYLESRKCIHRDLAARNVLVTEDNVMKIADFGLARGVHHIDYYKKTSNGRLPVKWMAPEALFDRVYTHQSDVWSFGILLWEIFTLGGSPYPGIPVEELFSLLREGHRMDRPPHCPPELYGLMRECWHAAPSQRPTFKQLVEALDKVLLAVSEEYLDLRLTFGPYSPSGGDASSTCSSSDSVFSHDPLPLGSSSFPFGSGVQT
Sequence of Fibroblast growth factor receptor 1 (Homo sapiens) (P11362 22-822 limits assumed): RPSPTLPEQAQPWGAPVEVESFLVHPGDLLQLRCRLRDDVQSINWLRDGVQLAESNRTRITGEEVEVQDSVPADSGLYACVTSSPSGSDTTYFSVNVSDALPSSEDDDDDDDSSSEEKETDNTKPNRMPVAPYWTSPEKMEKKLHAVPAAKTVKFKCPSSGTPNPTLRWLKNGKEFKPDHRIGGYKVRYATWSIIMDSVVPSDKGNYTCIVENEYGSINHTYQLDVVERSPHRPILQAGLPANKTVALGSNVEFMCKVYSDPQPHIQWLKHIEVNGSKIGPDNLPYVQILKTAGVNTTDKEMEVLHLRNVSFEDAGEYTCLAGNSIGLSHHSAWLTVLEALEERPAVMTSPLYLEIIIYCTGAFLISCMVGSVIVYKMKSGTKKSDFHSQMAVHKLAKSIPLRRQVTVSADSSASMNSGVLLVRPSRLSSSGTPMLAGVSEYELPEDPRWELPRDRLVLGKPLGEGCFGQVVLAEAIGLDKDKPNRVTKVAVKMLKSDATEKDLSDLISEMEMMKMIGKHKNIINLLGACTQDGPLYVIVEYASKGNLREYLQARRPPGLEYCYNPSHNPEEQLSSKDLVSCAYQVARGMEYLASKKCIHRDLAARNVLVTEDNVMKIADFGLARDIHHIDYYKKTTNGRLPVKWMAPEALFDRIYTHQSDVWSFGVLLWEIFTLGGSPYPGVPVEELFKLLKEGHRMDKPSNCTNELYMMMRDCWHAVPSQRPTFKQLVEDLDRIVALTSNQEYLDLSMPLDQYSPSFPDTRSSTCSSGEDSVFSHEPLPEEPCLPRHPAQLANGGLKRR
Sequence of Fibroblast growth factor receptor 2 (Homo sapiens) (P21802 22-821 limits assumed): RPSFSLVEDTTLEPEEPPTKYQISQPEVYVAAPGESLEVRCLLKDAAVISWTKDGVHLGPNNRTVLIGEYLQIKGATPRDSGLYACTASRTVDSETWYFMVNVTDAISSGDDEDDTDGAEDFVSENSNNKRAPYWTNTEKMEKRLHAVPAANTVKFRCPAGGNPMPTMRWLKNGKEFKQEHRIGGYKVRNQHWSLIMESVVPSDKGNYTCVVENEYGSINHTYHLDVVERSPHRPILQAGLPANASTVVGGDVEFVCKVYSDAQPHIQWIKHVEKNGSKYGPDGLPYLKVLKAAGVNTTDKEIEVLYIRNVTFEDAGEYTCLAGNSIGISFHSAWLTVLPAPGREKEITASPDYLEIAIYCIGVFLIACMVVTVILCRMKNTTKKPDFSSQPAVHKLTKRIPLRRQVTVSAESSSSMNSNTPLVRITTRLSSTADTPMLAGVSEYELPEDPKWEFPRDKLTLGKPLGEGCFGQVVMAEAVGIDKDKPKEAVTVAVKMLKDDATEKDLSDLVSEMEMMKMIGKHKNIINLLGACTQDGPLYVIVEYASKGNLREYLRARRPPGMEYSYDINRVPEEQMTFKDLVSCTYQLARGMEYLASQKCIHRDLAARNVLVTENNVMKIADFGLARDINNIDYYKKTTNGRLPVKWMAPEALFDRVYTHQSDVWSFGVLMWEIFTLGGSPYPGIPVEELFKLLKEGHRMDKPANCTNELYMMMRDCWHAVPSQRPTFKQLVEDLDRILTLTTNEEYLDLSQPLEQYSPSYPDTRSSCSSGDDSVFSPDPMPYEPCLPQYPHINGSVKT
Sequence of Tyrosine-protein kinase Fer (Homo sapiens) (P16591 whole entry, looked up): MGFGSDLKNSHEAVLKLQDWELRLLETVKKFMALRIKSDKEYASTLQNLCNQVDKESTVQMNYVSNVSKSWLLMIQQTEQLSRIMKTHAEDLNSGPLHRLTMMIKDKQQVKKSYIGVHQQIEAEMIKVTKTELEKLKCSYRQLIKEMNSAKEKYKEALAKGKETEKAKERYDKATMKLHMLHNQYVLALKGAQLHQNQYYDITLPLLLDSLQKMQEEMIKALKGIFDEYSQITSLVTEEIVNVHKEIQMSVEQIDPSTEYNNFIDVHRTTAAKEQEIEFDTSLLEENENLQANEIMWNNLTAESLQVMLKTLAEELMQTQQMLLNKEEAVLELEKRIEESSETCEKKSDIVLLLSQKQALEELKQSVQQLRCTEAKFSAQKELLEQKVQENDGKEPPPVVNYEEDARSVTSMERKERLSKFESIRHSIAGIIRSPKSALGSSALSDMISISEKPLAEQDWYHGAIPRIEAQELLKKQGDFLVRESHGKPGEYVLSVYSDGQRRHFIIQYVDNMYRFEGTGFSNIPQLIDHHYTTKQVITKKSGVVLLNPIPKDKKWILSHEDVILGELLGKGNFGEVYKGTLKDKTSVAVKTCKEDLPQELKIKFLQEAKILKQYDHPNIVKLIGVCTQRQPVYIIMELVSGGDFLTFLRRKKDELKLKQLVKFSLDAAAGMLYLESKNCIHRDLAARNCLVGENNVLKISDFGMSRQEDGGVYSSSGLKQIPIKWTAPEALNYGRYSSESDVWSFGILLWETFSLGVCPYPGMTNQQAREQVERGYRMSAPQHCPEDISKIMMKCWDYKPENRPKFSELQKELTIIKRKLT

The term inhibition denotes the drop in the measured response relative to a control, in per cent. `CS(=O)(=O)Nc1ccc(-c2ccc3c(NC(=O)C4CC4)n[nH]c3c2)cc1`: the inhibition was determined as 11.5% in test [1]; 2.68% in test [2]; 4.38% in test [3]; 6.04% in [4]; 6.36% in test [5]; 3.37% in [6]. Besides, the inhibition in test [7] is 8.17%; in test [8], 6.11%; in test [9], 5.97%; in test [10], -2.39%.
Regarding `CN1CCN(Cc2ccc(-c3cc4ncnc(Nc5ccc(OCc6cccc(F)c6)c(Cl)c5)c4s3)o2)CC1`, the inhibition in test [1] was 7.48% and 15.1%; in test [2], 2.89% and 4.05%; in test [3] it was 6.42% and 6.83%; in test [4] it was 2.24% and 7.51%; in test [5] it was 2.3% and 1.47%; in test [6], 3.18% and 3.5%. Also, the inhibition in test [7] was 4.91% and 4.73%; in [8], 3.81% and 6.54%; in test [9] it was 2.58% and 3.34%; in [10], 0.04% and -5.98%.
`CN(c1ccc(NC(=O)NCCN2CCOCC2)cc1)c1ccnc(Nc2ccc(CS(C)(=O)=O)cc2)n1`: the inhibition amounted to 20.6% in test [1]; 2.04% in test [2]; 7.78% in [3]; 1.48% in test [4]; 0.91% in test [5]; 7.93% in test [6]. Also, the inhibition in test [7] turned out to be 14.8%; in test [8], 6.19%; in test [9], 10.3%; in [10], 1.27%.
Take `Cc1ccc(-c2cc3c(NC(=O)C4CC4)ncnc3o2)cc1`: the inhibition in [1] was 6.82%; in test [2], 4.78%; in test [3], 7.73%; in [4], 7.46%; in test [5], 5.81%; in test [6], 6.04%. For the same compound, the inhibition in test [7] stood at 10.7%; in test [8], 5.42%; in [9], 5.53%; in test [10], 1.15%.
Consider `O=C(Nc1n[nH]c2nnc(-c3cccnc3)cc12)C1CC1`, for which the inhibition in [1] is 0.68%; in test [2], -0.26%; in [3], -1.66%; in [4] it was -0.17%; in test [5], -1.08%; in test [6] it was -0.85%. The inhibition in test [7] was -0.69%; in test [8], 0.05%; in [9] it was 1.8%; in test [10], 2.02%.
As for `O=C(O[C@H]1CN[C@H](C#Cc2cc3ncnc(Nc4ccc(OCc5cccc(F)c5)c(Cl)c4)c3s2)C1)N1CCOCC1`, the inhibition in test [1] is 5.25%; in test [2], 3.88%; in test [3], 3.5%; in [4], 1.16%; in test [5] it was 3.49%; in [6], 6.97%. Also, the inhibition in test [7] was found to be 4.24%; in [8], 5.89%; in [9] it was 6.62%; in test [10] it was 1.38%.
For `CC1=C(C(=O)Nc2ccc3[nH]nc(C)c3c2)C(c2ccc(C(F)(F)F)cc2)CC(=O)N1` (stereo not given), the inhibition in [1] was 3.02%; in [2] it was 1.58%; in test [3] it was 2.34%; in test [4], -0.57%; in test [5], 9.3%; in test [6], 4.48%. In addition, the inhibition is 13.4% in [7], 5.62% in test [8], 8.47% in test [9] and -0.06% in test [10].
Regarding `CCS(=O)(=O)c1ccc(OC)c(Nc2ncc(-c3cccc(F)c3)o2)c1`, the inhibition in [1] stood at 8.9%; in test [2] it was 4.72%; in test [3], 4.79%; in test [4], 12.7%; in [5] it was 46.2%; in test [6], 40.5%. Moreover, the inhibition worked out at 69.8% in test [7], 52.9% in test [8], 77.3% in test [9] and 5.31% in [10].
For `CS(=O)(=O)Nc1ccc(-c2cc(-c3ccccc3)cc(C(N)=O)c2N)cc1`, the inhibition in [1] was found to be 1.1%; in test [2] it was 1.07%; in test [3], 1.64%; in [4] it was 0.45%; in [5], 3.2%; in test [6], 1.73%. In addition, the inhibition was 4.95% in [7], -0.12% in test [8], 8.3% in [9] and 0.07% in [10].
Turning to `NC(=O)c1ccc2c(-c3ccnc(NCCCO)n3)c(-c3ccc(F)cc3)nn2c1`, the inhibition amounted to 6.71% in [1]; 3% in test [2]; 5.19% in test [3]; 8.04% in test [4]; 8.15% in test [5]; 4.29% in test [6]. Moreover, the inhibition in test [7] worked out at 9.62%; in [8], 5.45%; in test [9] it was 7.13%; in test [10] it was 0.14%.
In the case of `COc1cc(N2CCN(C(C)C)CC2)ccc1Nc1nc(Nc2cccc(F)c2C(=O)O)c2cc[nH]c2n1`, the inhibition came to 75.6% in [1]; 18.5% in test [2]; 63.7% in test [3]; 2.19% in [4]; 6.27% in test [5]; 7.3% in test [6]. Also, the inhibition was 9.34% in test [7], 4.65% in [8], 8.48% in test [9] and -2.62% in test [10].
As for `CS(=O)(=O)CCNCc1ccoc1-c1ccc2ncnc(Nc3ccc(OCc4ccccc4)cc3)c2c1`, the inhibition was 1.52% in [1]; 1.6% in [2]; 0.27% in test [3]; -2.87% in test [4]; 2.44% in test [5]; -0.37% in [6]. The inhibition amounted to 2.62% in [7], 2.09% in test [8], 3.53% in test [9] and 0.96% in test [10].
As to `Nc1nonc1-c1nc2cnccc2n1C1CC1`, the inhibition is 0.34% and 3.05% in [1]; 2.84% and 0.98% in test [2]; 3.51% and 0.87% in [3]; 13.1% and 2.25% in test [4]; 8.28% and -2.04% in test [5]; 5.07% and -2.09% in test [6]. Also, the inhibition in test [7] is 8.58% and -2.64%; in [8], 7.58% and 1.46%; in [9] it was 8.03% and -1.3%; in [10] it was 0.52% and -4.76%.
Take `CNC(=O)c1cncc(/C=C/c2ccccc2C)c1`: the inhibition is 4.88% in test [1]; 2.38% in test [2]; 1.6% in test [3]; 4.11% in test [4]; 3.14% in test [5]; 2.42% in [6]. Further, the inhibition was 4.95% in test [7], 6.04% in test [8], 4.39% in [9] and 0.55% in test [10].
In the case of `CCCNc1cccc(-n2ncc3c(N/N=C/c4ccncc4)ncnc32)c1`, the inhibition in test [1] was found to be 9.15%; in test [2], 2.38%; in test [3], 5.6%; in test [4], 0.48%; in test [5], 3.31%; in [6], 2.19%. Moreover, the inhibition in test [7] is 19.4%; in test [8] it was 0.74%; in test [9] it was 8.88%; in test [10], -1.49%.

Values taken from ChEMBL document CHEMBL1961873, “Compounds: GSK PKIS; Assays: Nanosyn kinase panel” (2012).
